D2 ag-1: HTS Assay for Allosteric Agonists of the Human D2 Dopamine Receptor: Primary Screen for Agonists. D(2) dopamine receptor (Homo sapiens), P14416. activation, % at 2 µM. AID 485358, 2010. 0.53% of 340,000 active. HEK293 T-REx D2 cells, calcium flux agonist mode;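 active = activation over 3 SD above normal in the single-dose calcium agonist read, cut at about 30% in these data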
Target sequence (P14416 whole entry, looked up): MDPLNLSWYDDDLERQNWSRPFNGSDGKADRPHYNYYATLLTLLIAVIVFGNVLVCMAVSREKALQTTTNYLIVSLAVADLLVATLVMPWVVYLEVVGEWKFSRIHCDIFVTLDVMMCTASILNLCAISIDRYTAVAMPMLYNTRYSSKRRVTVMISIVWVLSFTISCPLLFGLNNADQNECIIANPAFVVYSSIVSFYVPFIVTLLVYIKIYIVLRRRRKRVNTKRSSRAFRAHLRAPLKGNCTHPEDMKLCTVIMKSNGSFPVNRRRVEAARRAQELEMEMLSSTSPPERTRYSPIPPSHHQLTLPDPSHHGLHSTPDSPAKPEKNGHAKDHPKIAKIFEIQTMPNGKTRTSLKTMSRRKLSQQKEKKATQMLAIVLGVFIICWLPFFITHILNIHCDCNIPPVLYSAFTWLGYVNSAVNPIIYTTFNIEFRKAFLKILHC
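Agonism is scored from calcium flux in a force-coupled, inducible HEK293 cell line expressing D2, read kinetically for 180 s after compound addition against dopamine controls.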
D2 PAM-1: Beta-Arrestin HTS for Positive Allosteric Modulators of the Human D2 Dopamine Receptor: Potentiators; potentiation, % (test concentration not listed); D(2) dopamine receptor (Homo sapiens), P14416; 0.23% of 360,000 active; DiscoveRx D2 beta-arrestin cells, luminescence, 90 min; 100% = 57 uM dopamine signal; in the data active = potentiation above about 50%; inconclusive = mostly about 30% to 49%
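PathHunter beta-arrestin assay in DiscoveRx D2 cells. Compounds were added with an EC20 of dopamine (50 nM final) for 90 min at 37 deg C. Luminescence was read 1 h after detection reagent, with 57 uM dopamine as the EC100 control.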
D2 antag: HTS Assay for Allosteric Antagonists of the Human D2 Dopamine Receptor: Primary Screen for Antagonists. D(2) dopamine receptor (Homo sapiens), P14416. HEK293 TREx D2 cells, calcium flux, dopamine EC80. inhibition, % at 10 µM. 2% of 340,000 active; in the data active = inhibition above about 30%; inactive = below that, where a call was filed
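Tetracycline-induced HEK293 TREx cells expressing D2 receptor forced-coupled to calcium signalling, loaded with no-wash calcium dye. Compounds added and calcium flux read 180 s, then dopamine added at EC80 and read a further 180 s.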
D2 PAM-2: HTS Assay for Positive Allosteric Modulators of the Human D2 Dopamine Receptor: Primary Screen for Potentiators; D(2) dopamine receptor (Homo sapiens), P14416; HEK293 T-REx D2, calcium flux, EC20 dopamine potentiation; potentiation, % at 10 µM; 0.34% of 340,000 active; AID 485347, 2010;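 active = potentiation over 3 SD above the plate norm, cut at about 30% in these data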
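Cells plated with tetracycline inducer and held overnight at 30 C; calcium dye loaded 30–90 min at room temperature; baseline taken, compound added and read 180 s; EC20 dopamine then added and read 180 s.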
D2 ag-2: Beta-Arrestin HTS for Positive Allosteric Modulators of the Human D2 Dopamine Receptor: Agonists; D(2) dopamine receptor (Homo sapiens), P14416; DiscoveRx PathHunter D2 beta-arrestin, luminescence, 90 min; 100% = 57 uM dopamine signal; activation, % (test concentration not listed); 0.084% of 360,000 active; AID 624465, 2012; in the data active = activation above about 40%; inconclusive = between about 15% and that limit
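DiscoveRx PathHunter D2 beta-arrestin cells (2,100/well) attached overnight, then compound-stimulated 90 min at 37 C in HBSS/10 mM HEPES/0.1% Tween-20 buffer; beta-galactosidase complementation read by luminescence after 1 h at ambient temperature. Dopamine 57 uM final (EC100) as control.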
Of the large screens only hits and unclear results are named; the others gave an inactive call. In the library only some 2.4% were active in any assay of this set; here they are far more common.

CNC(=O)c1nn(-c2ccccc2)ccc1=O	none
O=C(Cn1c2ccc(F)cc2c2nc3n(c(=O)c21)CCS3)Nc1ccc(Cl)cc1F	none
Cc1ccc2nc(NC(=O)C3CCN(S(=O)(=O)c4cc([N+](=O)[O-])ccc4Cl)CC3)sc2c1	D2 PAM-1 58.8, D2 ag-2 inconclusive
COc1ccc(C(=O)NNC(=S)NC(=O)C(C)(C)C)cc1	D2 ag-1 92.4, D2 antag 61.9
CCOC(=O)c1cccc(NC(=O)c2cnc(N3CCCCC3)c3ccccc23)c1	none (no result: D2 PAM-1, D2 antag, D2 ag-2)
Cc1ccc(-c2cc(C(F)(F)F)n3nc(C(=O)Nc4sc5c(c4C#N)CCC(C)C5)cc3n2)cc1 (centres undefined)	none (no result: D2 PAM-1, D2 antag, D2 ag-2)
Nc1c(C(O)(C(F)(F)F)C(F)(F)F)cc(C(O)(C(F)(F)F)C(F)(F)F)c2ccccc12	D2 PAM-1 91, D2 ag-2 inconclusive
c1ccc2nc(N3CCN(Cc4ccc5c(c4)OCO5)CC3)cnc2c1	none
O=C(CCc1ccccn1)N1CCCC(N2CCN(c3cccc(C(F)(F)F)c3)CC2)C1 (centres undefined)	none
O=C1c2ccccc2C(=O)c2c(Nc3ccc(CCO)cc3)ccc(O)c21	D2 ag-2 41
O=C(COC(=O)C1CCN(S(=O)(=O)c2cc([N+](=O)[O-])ccc2Cl)CC1)Nc1ncc(Cl)cc1Cl	D2 PAM-1 70.4
S=C(Nc1ccc(Cl)c(Cl)c1)NC1CCN(Cc2ccccc2)CC1	D2 antag 45.2
O=C(CNCc1cccs1)NC12CC3CC(CC(C3)C1)C2	none
COc1cc(C2Nc3ccccc3-c3nnc(SCc4ccc(C)cc4)nc3O2)cc(OC)c1O (centres undefined)	none (no result: D2 PAM-1, D2 antag, D2 ag-2)
COc1ccc(N2CCN(S(=O)(=O)c3c(C)nc4scc(C)n4c3=O)CC2)cc1	none
COc1ccccc1CN1CCN(C2CCN(C(=O)NC(C)C)CC2)C(=O)C1=O	none (no result: D2 PAM-1, D2 antag, D2 ag-2)
CC(C)C(c1nnnn1Cc1ccc(F)cc1)N1CCN(C2CCCC2)CC1 (centres undefined)	D2 antag 56
Cc1cc(OCC(=O)Nc2sc3c(c2C(N)=O)CCCC3)ccc1C(C)C	none (no result: D2 PAM-1, D2 antag, D2 ag-2)
CCOc1cccc(C(=O)N(Cc2ccc(C)o2)C2CCS(=O)(=O)C2)c1 (centres undefined)	none (no result: D2 PAM-1, D2 antag, D2 ag-2)
c1ccc(CNc2nc3ccccc3n3cnnc23)nc1	none
COc1cc(/C=C2/C(=O)CNC2=O)ccc1O	D2 ag-1 37
CCOC(=O)c1c(C)oc2nc(C)nc(NCCc3ccc(OCC)c(OCC)c3)c12	none (no result: D2 PAM-1, D2 antag, D2 ag-2)
COC(=O)c1ccc2c(C)c(C(C)(C)O)[nH]c2c1	D2 antag 45
COc1ccccc1OCC(O)CN1CCN(C(=O)c2ccccc2)CC1 (centres undefined)	D2 ag-1 33
COc1ccc(Cn2ccnc2SCC(=O)Nc2cc(C(F)(F)F)ccc2Cl)cc1	none (no result: D2 PAM-1, D2 antag, D2 ag-2)
CC(C)OCc1cc(CN2CCN(c3cccc(C(F)(F)F)c3)CC2)c(O)c2ncccc12	none (no result: D2 PAM-1, D2 antag, D2 ag-2)
CC1(C)Cc2cccc(OCC(O)CNCc3ccccn3)c2O1 (centres undefined)	none
O=C(NCCSc1c[nH]c2ccccc12)C1CC1	D2 antag 36
CCc1nnc(NC(=O)c2ccc(S(=O)(=O)N3CCCC(C)C3)cc2)s1 (centres undefined)	D2 PAM-2 34.8
O=C(NCc1nc2ccccc2[nH]1)c1cccc(S(=O)(=O)N2CCOCC2)c1	D2 antag 38
COc1ccc(/C=C/C(=O)NNC(=O)c2ccncc2)c(OC)c1	none
CCc1cc2cccc(C)c2nc1SCC(=O)c1ccc(NC(C)=O)cc1	D2 antag 47
COC(=O)c1cc(NC(=O)Cc2cc(OC)c(OC)c(OC)c2)cc(C(=O)OC)c1	D2 antag 40
CC(OC(=O)c1nc(Cl)ccc1Cl)C(=O)NCc1ccccc1 (centres undefined)	none (no result: D2 ag-1, D2 antag, D2 PAM-2)
c1ccc2c(c1)Nc1cc3ccccc3cc1O2	D2 PAM-1 91, D2 ag-2 inconclusive (no result: D2 ag-1, D2 antag, D2 PAM-2)
O=C(COC(=O)C1C2CC3OC(=O)C1C3C2)Nc1ccccc1 (centres undefined)	D2 antag 69.5
COc1ccccc1C1CCN(Cc2ccccc2Cl)CC1	D2 antag 91.9
CCN1C(=O)c2ccccc2Sc2ccc(C(=O)NCCC(C)C)cc21	D2 antag 44
Cc1cccc(CNC(=O)c2cc3cc(S(=O)(=O)N4CCCCC4)ccc3n2C)c1	none (no result: D2 PAM-1, D2 antag, D2 ag-2)
COc1cc2[nH]c(C(=O)Nc3ccc(F)cc3)cc2c(OC)c1OC	D2 antag 89.0 (no result: D2 PAM-1, D2 ag-2)
CC(C)Oc1ccc(CNC(=O)c2ccc3c(c2)N(C)CCS3)cc1	D2 antag 47
CC(C)=CCN1CCN(Cc2cccn2-c2ccccn2)CC1CCO (centres undefined)	D2 antag 98.6
CCOC(=O)N1CCC(NC(=O)CS(=O)(=O)Cc2nc(-c3cccc(OC)c3)oc2C)CC1	D2 PAM-2 97
CSCC(C)N1CCC(n2nccc2NC(=O)c2ccc3c(c2)OCO3)CC1 (centres undefined)	D2 antag 58.3
CCOC(=O)c1c(NC(=O)Nc2cccc(Cl)c2)sc(C)c1C	none
CCN(CC)C(=O)C1=C(C)N(CCCN2CCCC2=O)C(=O)C(CC(=O)NC2CCCC2)C1 (centres undefined)	none (no result: D2 ag-1, D2 antag, D2 PAM-2)
CCCS(=O)(=O)NC(=O)C1(C)CCCN(C(=O)c2ccc3ccccc3c2)C1 (centres undefined)	none (no result: D2 ag-1, D2 antag, D2 PAM-2)
CCOC(=O)C1(Cc2ccccc2)CCN(Cc2cnn(CC)c2)CC1	none
CC(=O)c1cc(-c2ccccc2)n(CCC(=O)Nc2ccc(C(C)C)cc2)c1C	none (no result: D2 PAM-1, D2 antag, D2 ag-2)
COc1ccc(CCn2c(N)cc(=O)[nH]c2=S)cc1OC	D2 PAM-2 34
CC(=O)COC(=O)C1CCN(S(=O)(=O)c2cc([N+](=O)[O-])ccc2Cl)CC1	none
COc1cccc(CNC(=O)C2CCN(Cc3cc4ccccc4n3Cc3ccc(C)cc3)CC2)c1	none (no result: D2 PAM-1, D2 antag, D2 ag-2)
CCCNC(=O)c1cnc2c(-c3ccc(OCC)c(OCC)c3)c(C)nn2c1-c1ccccc1	none (no result: D2 PAM-1, D2 antag, D2 ag-2)
O=c1c2sc3ccccc3c2n(Cc2ccc(Cl)cc2)c(=O)n1Cc1ccco1	none (no result: D2 PAM-1, D2 antag, D2 ag-2)
NC(=O)c1ccc(C(F)(F)F)n(Cc2cccc(Cl)c2)c1=O	D2 antag 32
CC(NS(=O)(=O)c1ccc(OCC(=O)N2CCOCC2)cc1)c1ccccc1 (centres undefined)	D2 antag 31

Bioassay records deposited in PubChem by National Center for Advancing Translational Sciences (NCATS).
